Changes are numbered by the printed parent chain.

Among the data in PMC5700166 are binding signal values, retold here.

Assay in all cases: protein-binding microarray (PBM); PBM: ~300 nM protein, 6 mM HEPES pH 7.8, 80 mM KCl, 0.5 mM EDTA, 0.5 mM EGTA, 6% glycerol, 35 ng/ul poly-dIdC, 1% milk, 1 h, room temperature; Ap Aiptasia and Nv Nematostella (sea anemones) / Co Capsaspora / Aq Amphimedon (sponge) / Dm Drosophila / Hu human; RHD is the Rel homology domain; high values mean tight binding
Holding throughout (conditions): dsDNA, one strand shown

The target of one experiment is T1, GST-Ap-NF-kB RHD (Exaiptasia pallida (Aiptasia), UniProt A0A913YAJ5 2-422).
T1 sequence: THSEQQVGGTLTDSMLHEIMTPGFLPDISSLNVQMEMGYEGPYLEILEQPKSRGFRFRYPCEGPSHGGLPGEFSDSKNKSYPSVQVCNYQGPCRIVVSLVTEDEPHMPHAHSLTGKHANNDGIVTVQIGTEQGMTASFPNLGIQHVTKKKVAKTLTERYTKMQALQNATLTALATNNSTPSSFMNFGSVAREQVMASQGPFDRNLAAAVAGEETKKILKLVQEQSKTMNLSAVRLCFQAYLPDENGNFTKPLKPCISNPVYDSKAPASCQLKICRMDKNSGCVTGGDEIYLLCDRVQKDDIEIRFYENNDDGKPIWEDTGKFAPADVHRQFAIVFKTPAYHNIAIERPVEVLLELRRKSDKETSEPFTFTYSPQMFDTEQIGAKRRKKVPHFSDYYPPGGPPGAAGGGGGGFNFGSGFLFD

Experiment [1] deals with T2, GST-Nv-NF-kB (Cys allele) (Nematostella vectensis, UniProt E5G601 2-411).
T2 sequence: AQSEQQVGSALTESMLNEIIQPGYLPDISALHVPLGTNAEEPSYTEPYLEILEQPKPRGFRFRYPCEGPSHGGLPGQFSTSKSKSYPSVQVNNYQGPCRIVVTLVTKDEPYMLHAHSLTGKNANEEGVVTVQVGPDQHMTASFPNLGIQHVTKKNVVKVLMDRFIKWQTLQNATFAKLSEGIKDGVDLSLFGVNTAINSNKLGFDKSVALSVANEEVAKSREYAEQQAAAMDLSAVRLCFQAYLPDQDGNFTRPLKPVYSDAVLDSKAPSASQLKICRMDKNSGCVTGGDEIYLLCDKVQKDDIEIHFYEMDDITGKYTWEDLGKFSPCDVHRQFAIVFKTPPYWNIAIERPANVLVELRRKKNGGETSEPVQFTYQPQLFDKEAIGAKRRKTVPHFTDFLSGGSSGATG

The target in experiment [2] is T3, GST-Nv-NF-kB (Ser allele) (Nematostella vectensis, UniProt A7UNT2 2-411).
T3 sequence: T2 sequence with Q21R, C66S, S207N, E215Q, V217A, E225K, A268E, D399E

The next experiment concerns the target T4, GST-Co-NF-kB (Capsaspora owczarzaki, UniProt F1ARL5 200-546).
T4 sequence: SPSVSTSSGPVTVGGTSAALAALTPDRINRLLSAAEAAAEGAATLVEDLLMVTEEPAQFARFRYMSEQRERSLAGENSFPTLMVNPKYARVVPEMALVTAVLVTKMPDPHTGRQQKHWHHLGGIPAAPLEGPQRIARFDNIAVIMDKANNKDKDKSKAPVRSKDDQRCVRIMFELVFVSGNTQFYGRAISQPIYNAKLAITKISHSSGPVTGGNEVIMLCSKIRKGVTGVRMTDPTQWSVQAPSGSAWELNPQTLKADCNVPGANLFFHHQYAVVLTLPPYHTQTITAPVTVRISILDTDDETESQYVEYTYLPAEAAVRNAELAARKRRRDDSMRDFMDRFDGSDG

In another experiment the target is T5, GST-Dm-Relish (Drosophila melanogaster, UniProt Q94527 99-473).
T5 sequence: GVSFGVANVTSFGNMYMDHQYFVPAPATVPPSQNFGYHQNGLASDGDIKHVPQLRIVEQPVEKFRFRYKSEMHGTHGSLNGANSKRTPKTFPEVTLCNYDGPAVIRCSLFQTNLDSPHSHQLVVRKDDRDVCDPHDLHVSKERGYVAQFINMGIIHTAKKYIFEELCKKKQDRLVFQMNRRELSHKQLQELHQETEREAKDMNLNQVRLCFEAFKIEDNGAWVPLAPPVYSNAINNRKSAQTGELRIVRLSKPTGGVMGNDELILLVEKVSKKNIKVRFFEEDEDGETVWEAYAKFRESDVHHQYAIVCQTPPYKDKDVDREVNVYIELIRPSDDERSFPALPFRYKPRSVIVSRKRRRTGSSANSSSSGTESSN

Another experiment addresses T6, GST-Aq-NF-kB (Amphimedon queenslandica, UniProt A9Y5G7 2-389).
T6 sequence: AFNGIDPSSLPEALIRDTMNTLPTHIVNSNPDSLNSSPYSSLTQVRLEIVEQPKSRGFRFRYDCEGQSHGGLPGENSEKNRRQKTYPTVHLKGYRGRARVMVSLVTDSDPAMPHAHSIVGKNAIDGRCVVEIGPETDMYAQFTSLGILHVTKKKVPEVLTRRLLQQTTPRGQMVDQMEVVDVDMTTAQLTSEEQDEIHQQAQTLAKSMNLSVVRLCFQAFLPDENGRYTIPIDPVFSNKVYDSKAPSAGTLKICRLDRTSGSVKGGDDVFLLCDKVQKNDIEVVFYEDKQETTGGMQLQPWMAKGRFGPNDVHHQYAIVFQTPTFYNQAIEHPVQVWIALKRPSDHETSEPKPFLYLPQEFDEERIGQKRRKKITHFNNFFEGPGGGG

The target of the next experiment is GST-Hu-p50 (Homo sapiens, UniProt P19838 7-356).
GST-Hu-p50, sequence (P19838 7-356): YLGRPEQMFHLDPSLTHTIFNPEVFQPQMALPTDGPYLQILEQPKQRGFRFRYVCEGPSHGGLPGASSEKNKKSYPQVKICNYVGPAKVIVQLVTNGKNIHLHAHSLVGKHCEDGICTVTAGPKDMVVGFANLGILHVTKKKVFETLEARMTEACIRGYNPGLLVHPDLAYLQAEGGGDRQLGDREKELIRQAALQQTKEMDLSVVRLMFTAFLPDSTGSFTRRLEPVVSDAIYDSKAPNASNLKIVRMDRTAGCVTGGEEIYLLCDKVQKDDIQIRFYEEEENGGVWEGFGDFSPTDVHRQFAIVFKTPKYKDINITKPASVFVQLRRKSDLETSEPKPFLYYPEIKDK

For the sequence “CCGATTAACATCAAAATTCCCACTGATGTTAATCGGGTCTTGATTCGCTTGACGCTGCTG”, the binding signal with GST-Ap-NF-kB RHD stood at 3.89 z-score; in experiment [1], 5.68 z-score; in experiment [2], 5.15 z-score; with GST-Co-NF-kB it was 4.31 z-score; in the experiment with GST-Dm-Relish, 5.55 z-score; with GST-Aq-NF-kB it was 4.54 z-score. Further, the binding signal with GST-Hu-p50 was found to be 4.27 z-score.

“CCGATTAACATCAGGGGAATTACTGATGTTAATCGGGTCTTGATTCGCTTGACGCTGCTG”: the binding signal came out at 8.73 z-score in the experiment with GST-Ap-NF-kB RHD; 10.6 z-score in experiment [1]; 10.2 z-score in experiment [2]; 7.45 z-score with GST-Co-NF-kB; 10.2 z-score with GST-Dm-Relish; 8.27 z-score with GST-Aq-NF-kB. The binding signal with GST-Hu-p50 was determined as 7.09 z-score.

“CCGATTAACATCAGGGGAAAAACTGATGTTAATCGGGTCTTGATTCGCTTGACGCTGCTG”: the binding signal with GST-Ap-NF-kB RHD amounted to 6.41 z-score; in experiment [1] it was 8.02 z-score; in experiment [2], 10.3 z-score; in the experiment with GST-Co-NF-kB it was 9.24 z-score; with GST-Dm-Relish, 9.62 z-score; in the experiment with GST-Aq-NF-kB, 6.72 z-score. This sequence showed a binding signal with GST-Hu-p50 of 6.32 z-score.

“CCGATTAACATCAGGGGGTTACCTGATGTTAATCGGGTCTTGATTCGCTTGACGCTGCTG”: the binding signal came to 8.27 z-score in the experiment with GST-Ap-NF-kB RHD; 6.63 z-score in experiment [1]; 5.92 z-score in experiment [2]; 4.04 z-score with GST-Co-NF-kB; 9.18 z-score with GST-Dm-Relish; 8.61 z-score with GST-Aq-NF-kB. The same sequence showed a binding signal with GST-Hu-p50 of 5.51 z-score.

For the sequence “CCGATTAACATCACTGAAATCCCTGATGTTAATCGGGTCTTGATTCGCTTGACGCTGCTG”, the binding signal with GST-Ap-NF-kB RHD stood at 2.61 z-score; in experiment [1], 2.29 z-score; in experiment [2] it was 1.72 z-score; with GST-Co-NF-kB it was 1.34 z-score; in the experiment with GST-Dm-Relish, 3.35 z-score; with GST-Aq-NF-kB, 2.54 z-score. Also, the binding signal with GST-Hu-p50 amounted to 1.71 z-score.

Consider “CCGATTAACATCAAGTCTCCCCCTGATGTTAATCGGGTCTTGATTCGCTTGACGCTGCTG”, for which the binding signal was 6.67 z-score with GST-Ap-NF-kB RHD; 5.33 z-score in experiment [1]; 7.25 z-score in experiment [2]; 8.63 z-score with GST-Co-NF-kB; 2.82 z-score with GST-Dm-Relish; 4.5 z-score in the experiment with GST-Aq-NF-kB. The same sequence showed a binding signal with GST-Hu-p50 of 5.75 z-score.

For the sequence “CCGATTAACATCAGGCAAACCCCTGATGTTAATCGGGTCTTGATTCGCTTGACGCTGCTG”, the binding signal with GST-Ap-NF-kB RHD stood at 3.13 z-score; in experiment [1], 2.8 z-score; in experiment [2], 1.51 z-score; in the experiment with GST-Co-NF-kB, 1.49 z-score; with GST-Dm-Relish, 3.13 z-score; with GST-Aq-NF-kB, 4.85 z-score. Further, in the experiment with GST-Hu-p50, the binding signal was found to be 3.63 z-score.

Turning to “CCGATTAACATCAGGCAATCCCCTGATGTTAATCGGGTCTTGATTCGCTTGACGCTGCTG”, the binding signal is 7.27 z-score with GST-Ap-NF-kB RHD; 7.19 z-score in experiment [1]; 6.86 z-score in experiment [2]; 1.6 z-score in the experiment with GST-Co-NF-kB; 6.78 z-score with GST-Dm-Relish; 7.01 z-score with GST-Aq-NF-kB. The same sequence displayed a binding signal in the experiment with GST-Hu-p50 of 5.39 z-score.

In the case of “CCGATTAACATCAGGACCTCCCCTGATGTTAATCGGGTCTTGATTCGCTTGACGCTGCTG”, the binding signal with GST-Ap-NF-kB RHD came out at 5.62 z-score; in experiment [1], 4.17 z-score; in experiment [2], 2.85 z-score; in the experiment with GST-Co-NF-kB it was 2.53 z-score; with GST-Dm-Relish, 5.19 z-score; in the experiment with GST-Aq-NF-kB, 6.93 z-score. This sequence came in with a binding signal with GST-Hu-p50 of 3.65 z-score.

With “CCGATTAACATCAGATAATTCCCTGATGTTAATCGGGTCTTGATTCGCTTGACGCTGCTG”, the binding signal with GST-Ap-NF-kB RHD came to 5.7 z-score; in experiment [1], 7.58 z-score; in experiment [2] it was 6.02 z-score; in the experiment with GST-Co-NF-kB, 4.01 z-score; with GST-Dm-Relish it was 3.74 z-score; with GST-Aq-NF-kB, 7.02 z-score. The same sequence showed a binding signal in the experiment with GST-Hu-p50 of 4.73 z-score.

Take “CCGATTAACATCAGAATTCCCCATGATGTTAATCGGGTCTTGATTCGCTTGACGCTGCTG”: the binding signal with GST-Ap-NF-kB RHD was determined as 8.83 z-score; in experiment [1], 10.3 z-score; in experiment [2], 9.9 z-score; with GST-Co-NF-kB it was 7.04 z-score; with GST-Dm-Relish, 6.72 z-score; with GST-Aq-NF-kB it was 6.99 z-score. The sequence also showed a binding signal with GST-Hu-p50 of 6.62 z-score.
